Compound activity: PubChem BioAssay, several laboratories
Compounds with a hit are over-represented: about 1.1% of the library has one in this group of screens.
PrPC surface inh: cell surface PrPC inhibition, primary TR-FRET screen; P04156; TR-FRET read-out; inhibition, % at 13.8 µM; 370,000 tested, 0.43% active; in the data active = inhibition above about 24%; also: 0% = median of the test wells and 100% = reference compound wells
Yp Topo-I inh: inhibitors of Yersinia pestis topoisomerase I; 360,000 tested, 0.064% active; AID 504884; activity, % at 10 µM; Y. pestis Topo-I cleavage product accumulation, plate reader; in the data active = activity above about 50%, passing the limit was not always enough
CCHFV vOTU inh: CCHFV vOTU protease inhibition; Pep-AMC fluorescence; inhibition, % at 11.5 µM; 370,000 tested, 0.55% active; in the data active = inhibition above about 30%; also: 0% = vehicle wells with enzyme and 100% = no enzyme wells
Vc quorum ag: quorum light induction in luxS cqsA deficient V. cholerae. activation, % at 18.7 µM. 350,000 tested, 0.16% active. V. cholerae BH1578 lux reporter, luminescence, 6 h. AID 588436; in the data active = activation mostly above about 9.7%, no sharp cut-off
The depositor's hits bear a star.

CCCCCCN1C[C@H](n2cc(-c3ccc(F)cc3)nn2)[C@@H](O)C[C@@H]1c1ccc(OC)cc1 was read as PrPC surface inh 10, Yp Topo-I inh -3, CCHFV vOTU inh 7 and Vc quorum ag 0.
`CCC1(CC)Cc2ccccc2-c2nc(-c3ccccc3)oc(=O)c21` gave Yp Topo-I inh 17 and Vc quorum ag 32*.
`Cc1ccc(C)n1NC(=O)c1ccccc1Cl` gave PrPC surface inh -4, Yp Topo-I inh -14, CCHFV vOTU inh 13 and Vc quorum ag 3.
CC(=O)c1sc(NC(=O)CS(=O)(=O)c2ccc(F)cc2)nc1C was read as PrPC surface inh 7, Yp Topo-I inh 2, CCHFV vOTU inh 9 and Vc quorum ag 28*.
For Cc1nnc(SCc2c(Cl)cccc2Cl)n(N)c1=O the results were PrPC surface inh 5, Yp Topo-I inh -16, CCHFV vOTU inh 5 and Vc quorum ag 58*.
Screening CC12CCC(C(=O)O)(C/C1=N\O)C2(C)C (stereo not drawn) returned PrPC surface inh -2, Yp Topo-I inh 6, CCHFV vOTU inh 17 and Vc quorum ag 0.
CSc1nc2c(c(-c3ccccc3)c1C#N)CCC2 was read as PrPC surface inh 9, Yp Topo-I inh 0, CCHFV vOTU inh -1 and Vc quorum ag inactive.
`O=C(c1ccccc1)[C@@H]1[C@@H](C(=O)c2ccc(F)cc2)[C@@]2(C(=O)Nc3ccccc32)[C@H]2c3ccccc3C=CN12` gave PrPC surface inh -3, Yp Topo-I inh 6, CCHFV vOTU inh 84* and Vc quorum ag 0.
For Cc1cc(NC(=O)C(C)SCC(=O)N(C)CC(=O)Nc2ccc(F)cc2)no1 (stereo not drawn) the results were PrPC surface inh 5, Yp Topo-I inh 101*, CCHFV vOTU inh -5 and Vc quorum ag inactive.
Screening COc1ccc2c(OC)cc(=O)n(C)c2c1 returned PrPC surface inh 6, Yp Topo-I inh -1, CCHFV vOTU inh 24 and Vc quorum ag 0.
Screening Cc1c(Cl)cccc1-c1ccc(/C=N/n2cnnc2)o1 returned PrPC surface inh -4, Yp Topo-I inh 3, CCHFV vOTU inh 16 and Vc quorum ag 27*.
Cc1ccc(N/C(N)=N/c2nc(C)cc(N3CCCCC3)n2)c(C)c1 was read as PrPC surface inh 45*, Yp Topo-I inh 21, CCHFV vOTU inh -9 and Vc quorum ag -1.
For CCOC(=O)C(=O)NCC(c1cccs1)S(=O)(=O)c1ccc(Cl)cc1 (stereo not drawn) the results were PrPC surface inh -2, Yp Topo-I inh -3, CCHFV vOTU inh 1 and Vc quorum ag -3.
For O=c1[nH]c(=O)n(C2OC(CO)C(O)C2O)cc1F (stereo not drawn) the results were Yp Topo-I inh 5 and Vc quorum ag inactive.
Screening Cc1onc(-c2ccccc2Cl)c1C(=O)Nc1nnc(-c2ccc(F)cc2)s1 returned PrPC surface inh 3, Yp Topo-I inh 10, CCHFV vOTU inh 3 and Vc quorum ag 0.
COc1cccc(/C=C(/C(=O)OCC(N)=O)c2ccccc2)c1 was read as PrPC surface inh -5, Yp Topo-I inh -2, CCHFV vOTU inh 1 and Vc quorum ag 0.
For CC(Cc1ccccc1)C(=O)N(C)Cc1cccnc1 (stereo not drawn) the results were PrPC surface inh -1, Yp Topo-I inh -6, CCHFV vOTU inh 3 and Vc quorum ag -1.
Cc1cnc(NC(=O)c2cc3c(s2)CCCC3)s1 was read as PrPC surface inh 8, Yp Topo-I inh -12, CCHFV vOTU inh 7 and Vc quorum ag inactive.
For O=C(CN1C(=O)/C(=C\c2ccco2)SC1=S)Nc1ccc(O)cc1C(=O)O the results were PrPC surface inh -7, Yp Topo-I inh -17, CCHFV vOTU inh 31* and Vc quorum ag 0.
`NCCCC[C@H]1CNC(=O)C(=O)N1CCCCC1CCCCC1` gave PrPC surface inh 8, Yp Topo-I inh -7, CCHFV vOTU inh -2 and Vc quorum ag inactive.
Screening COc1ccc(NC(=S)NCCc2ccccc2)c(C)c1 returned PrPC surface inh 0, Yp Topo-I inh 10, CCHFV vOTU inh -7 and Vc quorum ag inactive.
Screening CCOC(=O)CSc1nc2ccccc2c(=O)n1CC1CCCC1 returned PrPC surface inh 3, Yp Topo-I inh 58*, CCHFV vOTU inh 24 and Vc quorum ag 0.
Screening CC(C)(C)c1ccc(OCCn2nc(C(=O)O)c3ccccc3c2=O)cc1 returned PrPC surface inh 6, Yp Topo-I inh 72*, CCHFV vOTU inh 16 and Vc quorum ag 0.
For Cn1c2ccccc2c2nnc(N/N=C/c3ccc(O)cc3)nc21 the results were PrPC surface inh -7, Yp Topo-I inh -2, CCHFV vOTU inh 2 and Vc quorum ag inactive.
CSc1ccc(CN(C)C(=O)c2cc(=O)c3ccccc3o2)cc1 was read as PrPC surface inh -3, Yp Topo-I inh 28, CCHFV vOTU inh 8 and Vc quorum ag 0.
Screening Cn1c(CC(=O)NNC(=O)c2cccnc2)nc2ccccc21 returned PrPC surface inh 3, Yp Topo-I inh -1, CCHFV vOTU inh -5 and Vc quorum ag 20*.
For CN(CCCC1CCCC1)C(=O)c1cc(COc2c(F)cccc2F)on1 the results were PrPC surface inh 4, Yp Topo-I inh 39, CCHFV vOTU inh 3 and Vc quorum ag -1.
Screening C[C@@H]1CN(c2ccc(N3CCNC[C@@H]3C)cc2C#N)C[C@H](C)O1 returned PrPC surface inh -6 and CCHFV vOTU inh 14.
For CC(C)CC(=O)N1CCN(c2ccc([N+](=O)[O-])c(NCc3ccccc3)c2)CC1 the results were PrPC surface inh -19, Yp Topo-I inh 23, CCHFV vOTU inh 31* and Vc quorum ag inactive.
For CCOC(=O)c1c(NCC(C)C)c2ccccc2[nH]c1=O the results were PrPC surface inh 8, Yp Topo-I inh -5, CCHFV vOTU inh 1 and Vc quorum ag 17*.
For Cc1cccc(OCC(=O)N2CCOCC2)c1 the results were PrPC surface inh -3, Yp Topo-I inh 4, CCHFV vOTU inh 5 and Vc quorum ag inactive.
`O=C(c1cc(COc2c(F)cccc2F)on1)N(Cc1ccccc1)CC1CC1` gave PrPC surface inh -5, Yp Topo-I inh 64*, CCHFV vOTU inh 12 and Vc quorum ag 0.
Screening CCOC(=O)c1nn(-c2ccccc2)c(=O)c2c(N)scc12 returned PrPC surface inh -19, Yp Topo-I inh -10, CCHFV vOTU inh 37* and Vc quorum ag inactive.
Oc1ccc2ccccc2c1-c1sc(Nc2ccccc2)n[n+]1-c1ccc(F)cc1 was read as PrPC surface inh -6, Yp Topo-I inh 99*, CCHFV vOTU inh 11 and Vc quorum ag 0.
For O=C(c1cc(-c2ccccc2Cl)nc2ccc(Br)cc12)N1CCN(c2ccccn2)CC1 the results were PrPC surface inh 10, Yp Topo-I inh 55*, CCHFV vOTU inh -1 and Vc quorum ag inactive.
`C[C@H]1CCC/C=C/[C@@H]2C[C@H](O)C[C@H]2[C@@H](O)/C=C/C(=O)O1` gave PrPC surface inh 93*, Yp Topo-I inh -8, CCHFV vOTU inh -18 and Vc quorum ag 6.
